Six1-Eya2 inh: inhibitors of human Six1/Eya2 interaction. AID 651725. 360,000 compounds, 0.56% hits. activity change, % (test concentration not listed). Q15475+O00167. AlphaScreen GST-Six1/His-Eya2 binding, biochemical; hits give low values
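GST-Six1 + His-Eya2 (5X stock: 250/500 nM); Tris pH 8.0, 300 mM NaCl, 0.05% BSA, 0.02% Tween 20; GSH donor/Ni acceptor beads; 1 h 37 °C dark; AlphaScreen readout.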
PI5P4Ka inh: blocks human PI5P4K alpha kinase activity; max response, %; PI5P4Kalpha enzyme, ADP-Glo luminescence, 60 min; hits give low values; 330,000 compounds, 1.2% hits; active = max response of -50% or lower; inconclusive = between -30% and -50%; inactive = -30% or higher; also: value at the top dose of about 77 µM
Target sequence (P48426 whole entry, looked up): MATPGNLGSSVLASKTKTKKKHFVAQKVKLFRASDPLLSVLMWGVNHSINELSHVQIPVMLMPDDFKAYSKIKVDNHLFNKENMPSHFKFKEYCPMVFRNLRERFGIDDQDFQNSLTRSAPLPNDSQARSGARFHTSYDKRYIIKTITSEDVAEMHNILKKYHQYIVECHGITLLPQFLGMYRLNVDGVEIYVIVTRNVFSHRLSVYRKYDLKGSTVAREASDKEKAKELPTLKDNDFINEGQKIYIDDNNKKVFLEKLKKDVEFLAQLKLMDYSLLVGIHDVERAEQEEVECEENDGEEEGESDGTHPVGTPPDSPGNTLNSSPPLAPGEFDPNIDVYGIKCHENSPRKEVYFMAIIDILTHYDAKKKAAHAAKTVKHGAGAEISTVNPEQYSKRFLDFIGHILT
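Compounds were pin-transferred onto PI5P4Kalpha and substrate in HEPES pH 7.4 buffer with EGTA, CHAPS and 5% DMSO. ATP (5 microM final) started the reaction, which ran 60 minutes at room temperature before ADP-Glo detection.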
PI4K2A inh: blocks human PI4K2A kinase activity; Q9BTU6; purified PI4K2A, ADP-Glo luminescence, 1 h; hits give low values; activity change, negative = inhibition, % at 76.9 µM; 420,000 compounds, 0.13% hits; AID 1346378; in the data active = activity change below about -50%; inconclusive = mostly about -30% to -49%;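 also: -100% = wells without enzyme as full effect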
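PI4K2A activity was measured by ADP-Glo luminescence: enzyme (4 ug/mL stock) and phosphatidylinositol (1.2 mM stock) in Tris pH 7.5/MgCl2/EGTA/Triton X-100 buffer were reacted with ATP (300 microM stock) for one hour at ambient temperature.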
pAkt inh: inhibitors of Akt phosphorylation; Neuro2A IGF-stimulated pAkt S473 HTRF, 20 min; hits give low values; activity change, % for hits at 50 µM; 360,000 compounds, 0.32% hits; AID 651550; in the data active = activity change below about -80%; inconclusive = mostly about -51% to -80%
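Neuro2A cells in DMEM with 0.5% FBS, overnight at 37 deg C, given compound at single 50 µM final, then IGF (6 nM final) for 20 min at 37 deg C. Lysed; phospho-Akt Ser473 by HTRF after 24 h, 665/615 ratio.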
CtBP-E1A blk: blocks the CtBP interaction with E1A; AlphaScreen GST-E1A/His-CtBP binding, 1536-well; hits give low values; activity change, % (concentration not given with the values); 340,000 compounds, 0.49% hits; AID 651724
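AlphaScreen with 125 nM GST-E1A and 125 nM His-CtBP (5X stocks) in Tris pH 8.0, 300 mM NaCl, BSA, Tween 20, TCEP. Compounds preincubated 2 h at 37 deg C, then glutathione donor/nickel acceptor beads added for 1 h at 37 deg C in dark.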
ADP-Glo counter: interferes with ADP-Glo detection without enzyme present | shares compounds with PI5P4Ka inh | ADP-Glo detection counter-screen, luciferase luminescence, no enzyme | Potency, µM (titrated, usually from 76.9 µM), inactives show at the highest dose activity change, negative = inhibition, usual class: inhibitors | 1,100 tested, under 10 active | AID 743285; active = well fitted curve in the direction sought with a large enough effect; inconclusive = small, poorly fitted or top-dose-only effect, or another doubt; inactive = no such curve, though single readings can be large or run the other way
An asterisk follows results filed as active; i = inactive; ? = inconclusive; · = not tested or not shown; ! = not active in a repeat. Sampled rows, rich in hits. Any-hit rate of the full collection: about 1.8%. Rule as the data show it, unless noted: active = activity change below about -65%; inconclusive = mostly about -30% to -63%; inactive = weaker than that. Unless noted, % is scaled to controls: 0 for no effect and ±100 for the full control effect.

SMILES	Six1-Eya2 inh	PI5P4Ka inh	PI4K2A inh	pAkt inh	CtBP-E1A blk	ADP-Glo counter
O=C(CSc1nnc2scc(-c3ccccc3)n12)Nc1ccc2c(c1)OCCO2	-3.0	·	5.1	i	-11.4	·
COc1cccc(CNS(=O)(=O)c2ccccc2Br)c1OC	4.6	-59.9*	0.9	i	4.5	1.1%
Cn1c(Br)nc2c1c(=O)n(Cc1ccccc1)c(=O)n2C	-2.6	1.6	2.8	i	-2.9	·
Cc1ccc(-c2nc3c(c(=O)[nH]c(=O)n3Cc3ccccc3)n2C)o1	-15.5	-67.8*	-21.8	i	·	-8.9%
Cc1ccccc1CNC(=O)c1ccc2nc([C@@H]3O[C@H](CO)[C@H](O)[C@H](O)[C@H]3O)[nH]c2c1	-2.9	-87.8*	3.2	i	-7.1	2.9%
Cc1c(C(=O)OCC(C)C)[nH]c2c1C(=O)CC(c1ccco1)C2 (stereo unspecified)	-15.3	-55.7*	-8.8	i	-3.8	-13.3%
Cc1ccc(NC(=O)N2CCC(NC(=O)c3cccc(C)c3)CC2)cc1	-9.4	-77.8*	-1.6	i	-6.4	-5.1%
Cc1oc(-c2ccccc2F)nc1CS(=O)CC(=O)NCc1ccccn1 (stereo unspecified)	-5.5	3.7	-7.6	i	-29.5	·
COc1ccc2c(c1)c(=O)oc1c(C)c(OCc3cc(C(=O)O)oc3C)ccc12	?	-68.1*	-5.4	i	-18.9	1.3%
N#Cc1cc(-c2ccccc2)nn1-c1ccccc1	19.5	-80.5*	-5.5	i	23.6	-10.6%
COc1ccc(N2CSC3=C(C#N)C(c4cccc(OC)c4OC)CC(=O)N3C2)cc1 (stereo unspecified)	-11.7	-50.6*	-3.6	i	-0.5	-14.1%
COC(=O)c1ccc(CSc2n[nH]c(=S)s2)o1	-0.6	?	-5.6	-100.3%*	7.7	·
CC(=O)c1ccc(NC(=O)c2cc(=O)[nH]c3ccccc23)cc1	-13.9	-15.4	0.1	i	-4.9	·
Cc1nc(-c2cccc(C(F)(F)F)c2)sc1C(=O)O	5.9	-50.1*	-6.4	i	11.9	1.8%
Cc1oc2ccc(OCc3c(F)cccc3Cl)cc2c1C(=O)O	-0.3	-54.6*	1.7	i	·	-1.7%
C#CCN1C(=O)S/C(=C\c2ccc(-c3ccc(C(=O)O)cc3C)o2)C1=O	-14.9	-57.0*	-2.9	i	0.2	1.5%
COc1ccccc1S(=O)Cc1ccc(C(=O)O)o1 (stereo unspecified)	2.8	·	9.8	i	6.7	·
Cc1sc2ncnc(NC(C)C(=O)O)c2c1C (stereo unspecified)	22.6	·	-0.5	i	0.0	-4.7%
O=c1c(Cc2ccccc2)c(O)nc2n1CCS2	2.8	-55.3*	4.8	i	2.5	3.9%
COCCCNC(=O)Cc1coc2ccc3ccccc3c12	12.3	-10.2	-1.9	i	6.0	·
CCc1nnc(NC(=O)CSc2nc3[nH]c(=O)cc(O)c3s2)s1	-6.3	-26.7	9.6	i	-8.4	·
O=c1[nH]c(N2CCOCC2)cc2ccccc12	11.6	-3.1	?	i	3.3	-5.0%
O=[N+]([O-])c1cnc(Sc2ccncn2)s1	-13.1	-20.7	-14.1	i	·	·
O=C(O)c1cc(-c2ccc3c(c2)OCO3)nc2ccc(Cl)cc12	1.3	?	-3.7	i	-3.5	·
Cc1cc(NC(=O)CSc2cn(CCNC(=O)c3ccccc3)c3ccccc23)no1	?	-76.2*	-15.1	i	-1.8	0.1%
SMILES	Six1-Eya2 inh	PI5P4Ka inh	PI4K2A inh	pAkt inh	CtBP-E1A blk	ADP-Glo counter
O=C(N/N=C/c1ccc[nH]1)c1c[nH]c2ccccc12	-7.3	?	-4.6	i	-24.0	·
CC(C)NC(=O)N1c2ccccc2Sc2ccccc21	4.3	-60.4*	-11.8	i	7.6	-1.0%
Oc1ccc(CNc2ccccc2F)c2cccnc12	-91.3*	?	-3.9	i	-93.8*	-8.9%
CN(Cc1ccccc1)C(=O)c1csc([C@H]2C[C@H](O)[C@@H](CO)O2)n1	4.3	-0.2	-8.8	i	8.2	-3.3%
O=C(CSc1ccc2nnc(-c3ccc(Cl)cc3)n2n1)N1CCCC1	9.5	-13.2	3.0	i	3.8	·
CCn1c2ccccc2c2nnc(SCC(=O)Nc3ccccc3OC)nc21	·	·	2.2	·	·	·
CN(Cc1cn(-c2ccccc2)nc1-c1cc2ccccc2o1)C(=O)CCC(=O)O	-13.2	-58.5*	3.0	i	-4.3	-0.5%
NC(=O)c1c(NC(=O)C2c3ccccc3Oc3ccccc32)sc2c1CCCCC2	-1.2	-54.2*	-10.7	i	0.0	3.9%
CCOC(=O)C1=C(C)N=c2s/c(=C/c3cccc([N+](=O)[O-])c3O)c(=O)n2C1c1ccc(OC)cc1OC (stereo unspecified)	-28.3	-55.4*	-17.3	i	?	·
Cc1ccc(Nc2nnc(SCC(=O)NCc3ccco3)s2)cc1	-7.9	-52.3*	-23.5	i	-13.0	5.0%
Cn1cc(-c2ccccc2C(=O)O)c(=O)c2cc(Cl)ccc21	9.4	-1.9	-3.3	i	-10.2	·
COCCNC(=S)N/N=C(\C)c1ccccc1OC	-7.2	0.9	4.6	i	-11.3	·
COc1cccc(NC(=O)CN(C)C(=O)c2cc3c(s2)CCC3)c1	-9.1	-71.3*	-23.2	i	0.3	-3.0%
CC(c1ccccc1)C1CC(=O)N(Cc2ccco2)C1=O (stereo unspecified)	-4.3	-25.6	6.3	i	0.0	·
O=C(c1ccc(Br)s1)N1CCN(C/C=C/c2ccccc2)CC1	-4.5	·	-5.1	i	-2.5	·
CC(C)(NO)/C(=N\O)c1ccc(Cl)cc1	-2.4	-4.2	0.3	i	2.7	·
CCc1nnc(NC(=O)CSc2sc3c(O)cc(=O)[nH]c3c2C#N)s1	?	-84.4*	-6.2	i	?	3.0%
O=C(O)c1cc(-c2ccc(-c3c(-c4ccc5c(c4)OCO5)noc3-c3ccsc3)cc2)nc2ccccc12	-2.1	-70.7*	-0.5	i	3.4	0.4%
Nc1ncnc2nc(-c3ccccc3)[nH]c12	-20.7	-25.4	-19.0	i	-4.7	·
Cc1cc(C(=O)Nc2cccc3c2O[C@@H](CN(C)S(C)(=O)=O)[C@H](C)CN([C@@H](C)CO)C3=O)n(C)n1	-2.1	-0.4	-3.1	i	9.8	1.5%
Cc1cc(C)c2c(=O)[nH]n(C(C)C)c2n1	-0.5	-2.5	2.7	i	0.0	·
CC(NC(=O)CN1c2cccc3cccc(c23)S1(=O)=O)c1ccc(S(N)(=O)=O)cc1 (stereo unspecified)	-2.7	-55.2*	-13.4	i	-7.5	1.5%
O=C(c1ccc(OCCN2CCCCC2)cc1)c1c(-c2ccc(O)cc2)sc2cc(O)ccc12	-22.9	-50.8*!	4.9	i	-12.8	-4.9%
CC(C)CCn1cnc2c1c(=O)n(C)c(=O)n2C	0.0	1.2	2.6	i	3.4	·
O=C(CN1C(=O)c2ccccc2C1=O)Nc1cccc(Cl)c1	-8.0	2.5	0.8	i	-2.9	·
